These results are taken from ChEMBL document CHEMBL1961873, “Compounds: GSK PKIS; Assays: Nanosyn kinase panel” (2012).

Assay [1] deals with T1, Ephrin type-B receptor 2 (Homo sapiens) (UniProt P29323).
T1 sequence (whole entry): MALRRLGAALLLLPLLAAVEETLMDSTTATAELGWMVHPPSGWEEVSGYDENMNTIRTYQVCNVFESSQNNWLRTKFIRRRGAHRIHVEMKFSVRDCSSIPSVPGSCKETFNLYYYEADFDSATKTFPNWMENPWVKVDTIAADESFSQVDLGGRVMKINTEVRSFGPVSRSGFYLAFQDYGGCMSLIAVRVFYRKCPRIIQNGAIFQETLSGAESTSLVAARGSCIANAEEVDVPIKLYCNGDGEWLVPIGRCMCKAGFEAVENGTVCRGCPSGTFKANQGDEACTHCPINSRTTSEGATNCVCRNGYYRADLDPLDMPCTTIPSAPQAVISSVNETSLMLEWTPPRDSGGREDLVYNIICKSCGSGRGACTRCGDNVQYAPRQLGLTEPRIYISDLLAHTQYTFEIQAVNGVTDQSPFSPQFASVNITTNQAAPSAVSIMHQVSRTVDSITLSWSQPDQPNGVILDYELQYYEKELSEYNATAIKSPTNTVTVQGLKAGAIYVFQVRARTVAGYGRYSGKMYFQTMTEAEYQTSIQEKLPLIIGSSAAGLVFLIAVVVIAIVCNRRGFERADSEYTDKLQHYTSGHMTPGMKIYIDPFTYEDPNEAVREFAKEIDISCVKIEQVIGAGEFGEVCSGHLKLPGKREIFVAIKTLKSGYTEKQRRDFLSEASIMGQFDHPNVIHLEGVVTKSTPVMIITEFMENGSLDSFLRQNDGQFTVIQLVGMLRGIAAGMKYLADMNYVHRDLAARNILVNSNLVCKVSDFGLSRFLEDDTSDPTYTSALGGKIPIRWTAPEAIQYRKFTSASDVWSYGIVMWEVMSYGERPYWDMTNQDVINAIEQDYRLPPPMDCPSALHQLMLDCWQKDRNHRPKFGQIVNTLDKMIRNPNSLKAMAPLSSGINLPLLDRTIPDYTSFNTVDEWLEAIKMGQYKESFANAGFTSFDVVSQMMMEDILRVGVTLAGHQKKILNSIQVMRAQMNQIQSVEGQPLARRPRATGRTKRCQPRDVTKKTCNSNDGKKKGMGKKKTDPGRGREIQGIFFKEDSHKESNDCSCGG
To be noted: at 1 µM.

The target of assay [2] is T2, Ephrin type-B receptor 3 (Homo sapiens) (UniProt P54753).
T2 sequence (whole entry): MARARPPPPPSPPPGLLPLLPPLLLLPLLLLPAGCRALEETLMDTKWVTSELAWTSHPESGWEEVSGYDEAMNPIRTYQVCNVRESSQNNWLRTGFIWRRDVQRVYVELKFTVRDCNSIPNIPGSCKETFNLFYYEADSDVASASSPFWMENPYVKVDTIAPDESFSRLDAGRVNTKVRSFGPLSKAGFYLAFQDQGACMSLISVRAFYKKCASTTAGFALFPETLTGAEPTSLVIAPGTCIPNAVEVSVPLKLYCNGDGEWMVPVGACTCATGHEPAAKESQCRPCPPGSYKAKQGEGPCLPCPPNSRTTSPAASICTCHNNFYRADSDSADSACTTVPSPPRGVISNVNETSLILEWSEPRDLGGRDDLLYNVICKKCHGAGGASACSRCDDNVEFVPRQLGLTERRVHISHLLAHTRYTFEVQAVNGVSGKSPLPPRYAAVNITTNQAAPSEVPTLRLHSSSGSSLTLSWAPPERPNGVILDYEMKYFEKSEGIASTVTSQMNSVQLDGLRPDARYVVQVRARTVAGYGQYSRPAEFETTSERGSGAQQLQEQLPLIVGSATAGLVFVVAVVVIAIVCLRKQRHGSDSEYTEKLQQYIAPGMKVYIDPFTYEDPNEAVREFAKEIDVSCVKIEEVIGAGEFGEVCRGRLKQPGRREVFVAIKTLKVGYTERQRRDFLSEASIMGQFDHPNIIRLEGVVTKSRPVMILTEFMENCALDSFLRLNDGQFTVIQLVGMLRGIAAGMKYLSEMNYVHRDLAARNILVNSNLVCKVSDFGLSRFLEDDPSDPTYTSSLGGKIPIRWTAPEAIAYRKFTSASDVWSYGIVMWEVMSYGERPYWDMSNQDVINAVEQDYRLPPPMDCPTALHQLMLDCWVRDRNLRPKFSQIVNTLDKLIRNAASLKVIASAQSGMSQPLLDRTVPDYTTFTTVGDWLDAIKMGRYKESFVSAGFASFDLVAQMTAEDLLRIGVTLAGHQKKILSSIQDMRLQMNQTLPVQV
To be noted: at 0.1 µM.

The target in assay [3] is T2, Ephrin type-B receptor 3 (Homo sapiens). As to conditions: at 1 µM.
Assay [4] deals with T3, Ephrin type-B receptor 4 (Homo sapiens) (UniProt P54760).
T3 sequence (whole entry): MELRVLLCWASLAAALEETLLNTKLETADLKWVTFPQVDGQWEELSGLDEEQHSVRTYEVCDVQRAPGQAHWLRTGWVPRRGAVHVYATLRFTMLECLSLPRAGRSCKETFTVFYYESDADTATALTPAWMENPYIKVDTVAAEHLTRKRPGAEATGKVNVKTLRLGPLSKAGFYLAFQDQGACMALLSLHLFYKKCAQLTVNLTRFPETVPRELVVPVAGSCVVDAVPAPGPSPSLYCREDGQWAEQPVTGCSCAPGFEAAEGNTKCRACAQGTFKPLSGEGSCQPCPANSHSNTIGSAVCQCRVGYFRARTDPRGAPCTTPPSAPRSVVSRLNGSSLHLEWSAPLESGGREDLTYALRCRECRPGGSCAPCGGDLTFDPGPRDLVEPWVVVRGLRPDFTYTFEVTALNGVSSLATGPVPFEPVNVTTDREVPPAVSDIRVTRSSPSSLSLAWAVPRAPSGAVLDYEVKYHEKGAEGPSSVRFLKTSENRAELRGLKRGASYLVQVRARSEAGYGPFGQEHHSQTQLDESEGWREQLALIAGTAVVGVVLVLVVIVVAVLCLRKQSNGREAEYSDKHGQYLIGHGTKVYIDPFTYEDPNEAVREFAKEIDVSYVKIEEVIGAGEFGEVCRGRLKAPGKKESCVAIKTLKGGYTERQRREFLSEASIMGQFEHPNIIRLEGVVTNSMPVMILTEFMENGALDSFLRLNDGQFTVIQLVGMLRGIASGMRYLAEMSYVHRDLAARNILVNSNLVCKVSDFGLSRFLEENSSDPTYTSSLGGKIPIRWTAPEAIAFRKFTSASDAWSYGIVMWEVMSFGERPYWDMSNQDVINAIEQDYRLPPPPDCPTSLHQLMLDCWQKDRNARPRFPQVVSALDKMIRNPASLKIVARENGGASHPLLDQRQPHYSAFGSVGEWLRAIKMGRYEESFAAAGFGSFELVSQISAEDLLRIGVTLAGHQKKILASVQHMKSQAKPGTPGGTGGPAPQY
As to conditions: at 0.1 µM.

Assay [5] concerns the target T3, Ephrin type-B receptor 4 (Homo sapiens). To be noted: at 1 µM.
In assay [6] the target is Receptor tyrosine-protein kinase erbB-2 (Homo sapiens) (UniProt P04626). To be noted: at 0.1 µM.
Chain of Receptor tyrosine-protein kinase erbB-2 (Homo sapiens) (P04626 whole entry): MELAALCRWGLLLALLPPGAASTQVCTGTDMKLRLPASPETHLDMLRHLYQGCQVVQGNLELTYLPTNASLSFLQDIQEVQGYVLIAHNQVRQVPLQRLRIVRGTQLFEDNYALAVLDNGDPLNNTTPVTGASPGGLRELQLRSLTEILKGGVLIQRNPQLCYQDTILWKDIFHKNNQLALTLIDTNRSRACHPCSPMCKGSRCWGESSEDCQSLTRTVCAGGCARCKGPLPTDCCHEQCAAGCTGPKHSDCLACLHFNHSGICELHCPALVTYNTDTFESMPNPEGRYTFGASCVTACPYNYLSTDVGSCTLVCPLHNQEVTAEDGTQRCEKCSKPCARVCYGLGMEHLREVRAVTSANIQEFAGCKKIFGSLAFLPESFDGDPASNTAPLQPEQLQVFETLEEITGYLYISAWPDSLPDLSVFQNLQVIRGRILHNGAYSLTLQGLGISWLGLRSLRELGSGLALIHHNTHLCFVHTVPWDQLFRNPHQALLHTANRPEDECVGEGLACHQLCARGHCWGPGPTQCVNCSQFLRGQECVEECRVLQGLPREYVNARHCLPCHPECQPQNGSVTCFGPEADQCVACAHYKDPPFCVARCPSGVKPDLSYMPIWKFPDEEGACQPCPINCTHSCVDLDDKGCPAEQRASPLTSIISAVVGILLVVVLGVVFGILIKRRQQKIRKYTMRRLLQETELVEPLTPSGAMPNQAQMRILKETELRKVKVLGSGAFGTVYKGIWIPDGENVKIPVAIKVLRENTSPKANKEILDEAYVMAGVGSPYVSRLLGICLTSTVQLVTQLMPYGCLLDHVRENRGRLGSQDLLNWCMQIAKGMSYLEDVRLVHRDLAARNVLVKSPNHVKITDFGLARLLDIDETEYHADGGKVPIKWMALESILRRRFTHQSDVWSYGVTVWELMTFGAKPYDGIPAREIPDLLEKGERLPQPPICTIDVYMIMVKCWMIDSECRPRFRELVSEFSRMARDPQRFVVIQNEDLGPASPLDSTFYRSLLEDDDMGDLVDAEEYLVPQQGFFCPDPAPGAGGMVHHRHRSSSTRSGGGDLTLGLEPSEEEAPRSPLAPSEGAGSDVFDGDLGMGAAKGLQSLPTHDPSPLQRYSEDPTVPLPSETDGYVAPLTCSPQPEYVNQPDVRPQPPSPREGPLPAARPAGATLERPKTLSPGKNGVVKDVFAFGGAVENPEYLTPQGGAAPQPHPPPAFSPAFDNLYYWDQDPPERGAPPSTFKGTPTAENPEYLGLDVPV
Assay [7] has the same target. To be noted: at 1 µM.
In assay [8] the target is Receptor tyrosine-protein kinase erbB-4 (Homo sapiens) (UniProt Q15303). To be noted: at 0.1 µM.
Chain of Receptor tyrosine-protein kinase erbB-4 (Homo sapiens) (Q15303 whole entry): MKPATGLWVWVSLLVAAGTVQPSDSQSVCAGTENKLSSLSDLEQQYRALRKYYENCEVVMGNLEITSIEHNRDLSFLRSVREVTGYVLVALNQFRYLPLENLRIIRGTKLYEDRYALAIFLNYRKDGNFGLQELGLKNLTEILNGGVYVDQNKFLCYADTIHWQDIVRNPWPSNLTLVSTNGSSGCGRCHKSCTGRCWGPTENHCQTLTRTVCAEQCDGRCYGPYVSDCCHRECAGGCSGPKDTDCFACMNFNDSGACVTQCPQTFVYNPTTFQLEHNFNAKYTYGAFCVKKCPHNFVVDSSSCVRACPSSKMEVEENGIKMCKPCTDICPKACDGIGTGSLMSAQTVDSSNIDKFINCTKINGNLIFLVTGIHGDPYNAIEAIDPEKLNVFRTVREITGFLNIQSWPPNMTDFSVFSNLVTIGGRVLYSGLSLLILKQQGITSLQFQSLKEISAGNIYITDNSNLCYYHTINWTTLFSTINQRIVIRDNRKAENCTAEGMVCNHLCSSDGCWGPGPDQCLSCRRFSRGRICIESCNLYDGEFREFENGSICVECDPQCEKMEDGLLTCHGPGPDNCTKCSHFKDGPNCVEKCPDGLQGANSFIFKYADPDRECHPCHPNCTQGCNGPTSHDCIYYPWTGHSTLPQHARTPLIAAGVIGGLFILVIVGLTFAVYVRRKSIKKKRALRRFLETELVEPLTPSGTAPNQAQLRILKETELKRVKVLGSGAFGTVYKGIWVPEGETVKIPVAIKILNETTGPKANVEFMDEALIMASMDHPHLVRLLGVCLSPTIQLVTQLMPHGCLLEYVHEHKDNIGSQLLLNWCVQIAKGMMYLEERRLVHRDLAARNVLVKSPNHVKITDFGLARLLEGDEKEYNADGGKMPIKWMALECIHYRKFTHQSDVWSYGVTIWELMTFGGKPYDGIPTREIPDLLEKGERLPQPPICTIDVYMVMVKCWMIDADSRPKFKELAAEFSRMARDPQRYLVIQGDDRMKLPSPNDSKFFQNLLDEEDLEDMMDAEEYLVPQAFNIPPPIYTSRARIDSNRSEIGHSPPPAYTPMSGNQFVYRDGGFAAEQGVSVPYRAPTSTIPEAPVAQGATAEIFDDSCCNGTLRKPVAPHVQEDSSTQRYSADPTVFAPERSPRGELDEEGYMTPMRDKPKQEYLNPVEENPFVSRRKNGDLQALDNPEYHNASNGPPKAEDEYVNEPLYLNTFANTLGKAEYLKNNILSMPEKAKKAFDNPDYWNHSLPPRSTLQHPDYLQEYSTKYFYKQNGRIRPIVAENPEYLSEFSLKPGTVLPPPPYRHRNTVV
The target is the same in assay [9]. To be noted: at 1 µM.
In assay [10] the target is Tyrosine-protein kinase Fer (Homo sapiens) (UniProt P16591). As to conditions: at 0.1 µM.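 Also: reported figures are averaged percent inhibition of FER.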
Chain of Tyrosine-protein kinase Fer (Homo sapiens) (P16591 whole entry, looked up): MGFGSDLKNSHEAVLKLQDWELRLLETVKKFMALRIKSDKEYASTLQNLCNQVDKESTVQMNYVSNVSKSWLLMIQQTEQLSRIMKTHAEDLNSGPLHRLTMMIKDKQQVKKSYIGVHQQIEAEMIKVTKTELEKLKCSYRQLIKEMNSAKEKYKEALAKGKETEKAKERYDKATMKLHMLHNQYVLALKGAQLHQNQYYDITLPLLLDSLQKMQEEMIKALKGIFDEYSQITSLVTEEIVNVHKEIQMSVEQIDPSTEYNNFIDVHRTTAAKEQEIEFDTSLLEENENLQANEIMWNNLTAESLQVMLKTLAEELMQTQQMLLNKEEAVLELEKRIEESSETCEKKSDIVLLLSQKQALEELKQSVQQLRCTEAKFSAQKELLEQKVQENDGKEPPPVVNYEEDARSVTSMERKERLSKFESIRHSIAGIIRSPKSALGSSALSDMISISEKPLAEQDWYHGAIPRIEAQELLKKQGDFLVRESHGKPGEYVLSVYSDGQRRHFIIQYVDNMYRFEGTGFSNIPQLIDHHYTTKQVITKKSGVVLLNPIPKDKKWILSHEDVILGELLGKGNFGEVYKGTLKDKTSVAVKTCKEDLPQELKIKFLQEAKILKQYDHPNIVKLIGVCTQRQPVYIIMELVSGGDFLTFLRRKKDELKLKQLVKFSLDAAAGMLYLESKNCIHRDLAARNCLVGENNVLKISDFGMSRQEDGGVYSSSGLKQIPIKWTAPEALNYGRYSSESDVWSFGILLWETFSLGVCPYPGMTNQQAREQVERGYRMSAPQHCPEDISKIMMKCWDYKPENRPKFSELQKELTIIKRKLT

As for `CN(C)C(=O)O[C@H]1CN[C@H](C#Cc2cc3ncnc(Nc4ccc(OCc5cccc(F)c5)c(Cl)c4)c3s2)C1`, the inhibition in [1] was determined as 14.1%; in assay [2], 4.55%; in assay [3], 5.69%; in [4], 2.43%; in assay [5], 3.92%; in assay [6] it was 4%. In addition, the inhibition in assay [7] worked out at 50.4%; in assay [8], 92.5%; in [9] it was 120%; in [10], 1.02%.

Take `c1ccc(Nc2ncc(-c3ccccc3)o2)cc1`: the inhibition in assay [1] worked out at 12.9%; in assay [2], 2.14%; in assay [3] it was 6.32%; in assay [4] it was 4.58%; in assay [5], 5.49%; in assay [6], 43.6%. In addition, the inhibition in [7] was found to be 8.36%; in assay [8] it was 11%; in assay [9], 16%; in [10] it was 3.09%.

As to `NS(=O)(=O)c1ccc(Nc2cc(-c3cccc(O)c3)n[nH]2)cc1`, the inhibition in assay [1] came to 12.4%; in assay [2], 8.13%; in [3] it was 1.98%; in assay [4], 1.74%; in assay [5] it was 4.14%; in [6], 1.73%. Besides, the inhibition in assay [7] was -4.93%; in assay [8], 14.3%; in assay [9], 14.3%; in assay [10], 2.71%.

Regarding `Cc1ccc(Nc2ccnc(Nc3cccc(C(N)=O)c3)n2)cc1O`, the inhibition in assay [1] was 38.6%; in assay [2], 0.29%; in assay [3], -0.39%; in [4] it was 2.22%; in assay [5], 29.1%; in [6] it was 2.41%. Also, the inhibition in assay [7] was determined as 5.7%; in assay [8], 6.84%; in assay [9] it was 20.2%; in assay [10] it was 4.75%.

For `CN(c1ccc(NC(=O)Nc2ccc(OC(F)(F)F)cc2)cc1)c1ccnc(Nc2cccc(S(N)(=O)=O)c2)n1`, the inhibition in [1] came out at 54.8%; in assay [2] it was 3.87%; in [3], 8.25%; in assay [4], 1.79%; in assay [5] it was 30.7%; in assay [6], 2.39%. Besides, the inhibition in assay [7] stood at 4.23%; in assay [8] it was 7.13%; in assay [9], 14.5%; in assay [10], 12.6%.

On to `CN(C)c1cc2c(Nc3ccc4c(cnn4Cc4ccccc4)c3)ncnc2cn1`, for which the inhibition in assay [1] came out at 0.46%; in assay [2], 4.69%; in [3], 1.55%; in assay [4] it was 0.91%; in assay [5], 2.11%; in assay [6] it was 53.4%. Besides, the inhibition in [7] is 86.6%; in assay [8], 91.1%; in assay [9] it was 94.6%; in [10] it was 1.79%.

Turning to `COc1cccc(-n2nc(C)c3c(N/N=C(\C)c4ccncc4)ncnc32)c1`, the inhibition worked out at 3.31% in assay [1]; 1.98% in [2]; 0.96% in assay [3]; 0.44% in assay [4]; 1.01% in [5]; 0.07% in assay [6]. The inhibition in assay [7] is 2.47%; in assay [8], 0.79%; in [9] it was -0.06%; in assay [10], 1.02%.

As to `c1ccc(Cc2nc3ccc(Nc4ncnc5ccccc45)cc3[nH]2)cc1`, the inhibition in assay [1] came to 12.8%; in assay [2], 3.69%; in [3], 6.08%; in assay [4], 1.42%; in assay [5], 1.8%; in assay [6] it was 2.07%. The inhibition is 51.6% in assay [7], 98.2% in [8], 115% in assay [9] and 0.32% in [10].

As for `COC(=O)c1ccc2c(c1)C(=Cc1cc(Br)c(O)c(Br)c1)C(=O)N2`, the inhibition was 7.02% in assay [1]; 2.1% in assay [2]; 3.26% in assay [3]; 2.41% in assay [4]; 3.68% in assay [5]; -0.98% in [6]. For the same molecule, the inhibition in assay [7] was 3.44%; in [8], 3.22%; in assay [9], 14.2%; in assay [10] it was -1.52%.
